Records with an inconclusive call do not appear. The source made the active and inactive calls. How the source made its calls, unless noted: active means hit-call score of the fitted dose curve at least 0.9, where 1 is the maximum; inconclusive means response in the unintended direction; inactive means score below 0.9.

Broadly, the AC50 is the midpoint of the concentration-response curve, whichever way the signal moves.

Assay [1] in a line: CCTE_Deisenroth_AIME_384WELL_CTox_Active: Cytotoxicity Assessment (CTOX) in CCTE's 384-well Estrogen Receptor Transactivation Assay with AIME metabolic competence (metabolism positive), Deisenroth Lab (AID 2284037).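 Further: chemicals first conditioned 2 h by alginate-bound induced rat liver S9 before cells; activity means signal loss indicating cell death.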 An outline of the steps: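 Chemicals pre-incubated 2 hours with alginate-immobilised phenobarbital/beta-naphthoflavone-induced male Sprague Dawley rat liver S9, then conditioned medium applied 24 hour to VM7Luc4E2 cells. Viability by fluorogenic protease substrate; 10-point series 0.002 - 200 uM.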

In assay [2] the target is Estrogen receptor (Homo sapiens) (UniProt P03372). As to the kind of experiment: CCTE_Deisenroth_AIME_384WELL_LUC_Inactive: CCTE's 384-well Estrogen Receptor Transactivation Assay without AIME metabolic competence (ERTA luciferase; metabolism negative), Deisenroth Lab (AID 2284038).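 Further: VM7Luc4E2 breast cells given medium preincubated 2 h with S9-free microspheres; hits raise estrogen receptor luciferase signal so potencies reflect agonists.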 An outline of the steps:
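VM7Luc4E2 ER transactivation, luciferase bioluminescence after 24 h, using medium pre-incubated 2 h with S9-free alginate microspheres. Concentrations 0.002–200 uM; gain of signal fitted relative to 17beta-estradiol.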

Assay [3] has the same target. As to the kind of experiment: CCTE_Deisenroth_AIME_384WELL_LUC_Shift: CCTE's 384-well Estrogen Receptor Transactivation Assay with AIME metabolic competence data shift (ERTA luciferase; difference in metabolism positive and negative), Deisenroth Lab (AID 2284041; active means hit-call score of the fitted dose curve at least 0.9, where 1 is the maximum; inactive means score below 0.9;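 further: shift is response with S9 minus without S9 so positive means metabolism raised ER signal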). An outline of the steps: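 Chemicals (0.002–200 uM, 10 points) pre-incubated 2 h with alginate-encapsulated induced male Sprague Dawley rat liver S9 or S9-free, then medium applied 24 h to VM7Luc4E2 cells; luciferase. Endpoint is per-concentration difference, S9-positive minus negative.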

The subject of another assay is DIO2 (gene 1734). Kind of assay: CCTE_GLTED_hDIO2: CCTE's human Deiodinase 2 (DIO2) Inhibition Assay, Great Lakes Toxicology and Ecology Division (GLTED) Lab (AID 2284050). An outline of the steps:
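Inhibition is judged by reduced iodide release: uninhibited human DIO2 frees iodide from substrate over 3 h, measured afterward by Sandell-Kolthoff colorimetry. Iodinated chemicals or nitrite, iron and thiocyanate may interfere.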

Another assay deals with DIO3 (gene 1735). Kind of assay: CCTE_GLTED_hDIO3: CCTE's human Deiodinase 3 (DIO3) Inhibition Assay, Great Lakes Toxicology and Ecology Division (GLTED) Lab (AID 2284055).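 Further: potency is for inhibition seen as loss of released iodide signal.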 An outline of the steps: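 Human type 3 deiodinase, expressed via adenovirus system, was exposed to test chemicals for 3 hours in a cell-free format. Released iodide was then determined spectrophotometrically by Sandell-Kolthoff; plates ran in triplicate.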

Chain of Estrogen receptor (Homo sapiens) (P03372 whole entry, looked up): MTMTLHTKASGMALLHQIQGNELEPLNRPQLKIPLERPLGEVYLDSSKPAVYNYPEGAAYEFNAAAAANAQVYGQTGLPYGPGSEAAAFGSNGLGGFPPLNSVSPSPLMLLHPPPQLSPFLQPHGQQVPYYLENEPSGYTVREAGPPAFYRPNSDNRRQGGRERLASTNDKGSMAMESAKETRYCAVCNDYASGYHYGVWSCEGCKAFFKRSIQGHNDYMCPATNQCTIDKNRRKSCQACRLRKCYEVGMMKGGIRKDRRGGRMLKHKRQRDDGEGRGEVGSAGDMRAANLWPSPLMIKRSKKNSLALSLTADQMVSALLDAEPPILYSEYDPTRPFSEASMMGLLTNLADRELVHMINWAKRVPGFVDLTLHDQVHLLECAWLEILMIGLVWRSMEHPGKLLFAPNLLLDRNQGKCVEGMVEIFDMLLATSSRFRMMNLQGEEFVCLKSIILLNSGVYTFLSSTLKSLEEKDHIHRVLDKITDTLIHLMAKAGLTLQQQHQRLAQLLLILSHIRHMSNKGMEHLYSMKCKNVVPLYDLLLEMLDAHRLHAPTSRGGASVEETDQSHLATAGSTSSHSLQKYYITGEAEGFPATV

On to `CCCCCCCCCCO`, for which the call in assay [1], in assay [2] and in assay [3] was inactive.
On to `CC1(C)NC(=O)NC1=O`, for which the result in assay [1], in assay [2] and in assay [3] was inactive.
Take `Cc1cccc(C)c1O`: the compound was called inactive in assay [1], in assay [2] and in assay [3].
As for `CC1=C(/C=C/C(C)=C/C=C/C(C)=C/CO)C(C)(C)CCC1`, the call in assay [2] and in assay [3] was inactive. Further, the AC50 in the assay with DIO2 (gene 1734) was 47 µM (active); with DIO3 (gene 1735), 28.3 µM (active).
Consider `COc1cc(-c2nc(NC(=O)c3cc4cc(C)cc(C)c4n3CC(=O)O)sc2CCC2CCCCC2)c(OC)cc1Cl`, for which the outcome in the assay with DIO2 (gene 1734) was inactive. For the same compound, the AC50 with DIO3 (gene 1735) is 8.64 µM (active).
For the compound `Cc1ccc(C)c(C)c1`, the call in assay [2] and in assay [3] was inactive.
Take `Clc1cc(Cl)c(Cl)cc1Cl`: the call in assay [2] and in assay [3] was inactive.
On to `CCNc1cccc(C)c1`, for which the compound was classed as inactive in assay [2] and in assay [3].
With `CNC(=O)[C@H]1O[C@@H](n2cnc3c(NCc4cc(Cl)ccc4OCc4cc(C)no4)ncnc32)[C@H](O)[C@@H]1N`, the outcome in assay [1], in assay [2] and in assay [3] was inactive.
Take `COCCOCCOC`: the outcome in assay [1], in assay [2] and in assay [3] was inactive.
On to `CNCc1cc(F)ccc1Oc1ccc(Cl)c(Cl)c1`, for which the compound was classed as inactive in assay [1] and in assay [3].
Regarding `CCCCCCC(=O)OCC`, the outcome in assay [2] and in assay [3] was inactive.
Consider `Cc1ccc(C(C)C)c(O)c1`, for which the compound was called inactive in assay [2] and in assay [3].
Turning to `Cc1ccc2ncccc2c1`, the result in assay [1], in assay [2] and in assay [3] was inactive.
As to `CN[C@H]1CC[C@@H](c2ccc(Cl)c(Cl)c2)c2ccc(S(N)(=O)=O)cc21`, the AC50 was 49.3 µM (active) in the assay with DIO2 (gene 1734) and 45.9 µM (active) in the assay on DIO3 (gene 1735).
Turning to `CCCCOC(=O)CCCCCCCCC(=O)OCCCC`, the outcome in assay [1], in assay [2] and in assay [3] was inactive.
Consider `CC1(C)CC(N=C=O)CC(C)(CN=C=O)C1` (stereo unspecified), for which the compound was classed as inactive in assay [2] and in assay [3].
As to `CCCCCC(=O)O`, the call in assay [2] and in assay [3] was inactive.
Take `CCCCC(CC)COC(=O)CC(C(=O)OCC(CC)CCCC)S(=O)(=O)O` (stereo unspecified): the values for the AC50 in the assay on DIO2 (gene 1734) and in the assay with DIO3 (gene 1735) were 85.1 µM (active) and 92.2 µM (active), respectively.
Regarding `CCCCCCCC=O`, the results for the AC50 in assay [2] and in assay [3] were 25.7 µM (active) and 15.6 µM (active), respectively.
Take `CC=Cc1ccc(O)c(OC)c1`: the AC50 with DIO2 (gene 1734) was 68 µM (active); in the assay with DIO3 (gene 1735) it was 14.9 µM (active).
`COc1ccc(C)cc1N`: the call in assay [2] and in assay [3] was inactive.
As for `Cc1ccc(C)c(O)c1C`, the call in assay [1], in assay [2] and in assay [3] was inactive.
In the case of `CCCCCCCCCCCCCO`, the outcome in the assay on DIO2 (gene 1734) was inactive. Moreover, in the assay on DIO3 (gene 1735), the AC50 is 51.8 µM (active).
As to `COc1cc(C=O)ccc1O`, the result in assay [1], in assay [2] and in assay [3] was inactive.
